Vif-APOBEC3F blk: qHTS for Inhibitors of Vif-A3F Interactions: qHTS; HeLa A3F-eYFP + Vif (tagged APOBEC3F with the HIV-1 protein that degrades it), YFP fluorescence increase; Potency, µM (top dose mostly 46.1 µM), inactives show at the highest dose activity, negative = active; 390,000 compounds, 0.2% hits; further: potency means the concentration at half of the fitted maximal effect; % of control where 0% means no effect; nearly all actives have a fitted effect of over 65% in size
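Fluorescence increase (Ex 488/Em 500-530) after overnight compound treatment at 37 deg C flags inhibition of Vif-driven A3F-eYFP loss in stable HeLa A3F-eYFP/Vif cells seeded overnight beforehand.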
Vif-APOBEC3G blk: qHTS for Inhibitors of Vif-A3G Interactions: qHTS; Potency, µM (doses to about 46.1 µM), for the others: top-dose activity, negative = active, actives largely listed as inhibitors; DNA dC->dU-editing enzyme APOBEC-3G (Homo sapiens), Q9HC16; 410,000 compounds, 0.076% hits; AID 602310, 2012; HeLa A3G-eYFP + Vif (tagged APOBEC3G with the HIV-1 protein that degrades it), YFP fluorescence, overnight; further: potency means the concentration at half of the fitted maximal effect; on the % scale 0 is the no-effect control and ±100 the full control effect; nearly all actives have a fitted effect of over 60% in size
Target sequence (Q9HC16 whole entry, looked up): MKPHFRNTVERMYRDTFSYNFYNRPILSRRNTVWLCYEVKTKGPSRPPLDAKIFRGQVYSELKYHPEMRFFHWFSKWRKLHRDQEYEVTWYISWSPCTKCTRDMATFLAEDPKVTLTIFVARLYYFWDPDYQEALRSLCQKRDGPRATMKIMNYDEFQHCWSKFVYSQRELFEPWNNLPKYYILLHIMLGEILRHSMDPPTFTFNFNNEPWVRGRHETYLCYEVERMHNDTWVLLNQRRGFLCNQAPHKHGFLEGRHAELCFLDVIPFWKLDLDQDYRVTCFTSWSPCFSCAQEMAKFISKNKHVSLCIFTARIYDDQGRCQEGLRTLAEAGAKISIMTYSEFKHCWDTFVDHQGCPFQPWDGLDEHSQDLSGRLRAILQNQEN
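HeLa cells stably expressing Vif and C-terminally eYFP-tagged A3G, seeded overnight at 37 deg C, then exposed to compound by pintool overnight at 37 deg C. Rise in yellow fluorescence (Ex 488/Em 500-530, Acumen) marks blocked Vif-driven A3G degradation.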
BCR signal inh: qHTS Assay to Find Inhibitors of Chronic Active B-Cell Receptor Signaling; ABC-DLBCL IkBa-CBG/CBR reporter, luminescence ratio, 4 h; Potency, µM (top dose mostly 46.1 µM), for the others: at the highest dose activity change, negative = inhibition, hits mostly inhibitors; 340,000 compounds, 0.05% hits; AID 493014, 2011; active means well fitted inhibition curve with a large enough effect in the signal ratio, with a control signal flat, not every such curve was filed as active; inconclusive means small, poorly fitted or top-dose-only effect, or effect the other way, or a change in a side signal; the % refers to the signal ratio;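 further: potency means the concentration at half of the fitted maximal effect; plate controls were basal doxycycline-induced cells for no effect and cells given 10 µM MG132 for full effect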
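Doxycycline induced both beetle luciferases in TMD8 lymphoma cells; IKK-driven degradation limits the IkappaBalpha-fused green signal, while red luminescence normalises for cell number and nonspecific effects. Compounds tested up to 46 uM, 4 hrs.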
MBNL1-CUG inh: qHTS Assay for Inhibitors of MBNL1-poly(CUG) RNA binding; Muscleblind-like protein 1 (Homo sapiens), Q9NR56; TR-FRET MBNL1-His/biotin-(CUG)12 binding, 665/545 ratio; Potency, µM (titrated, usually from 57.5 µM), for inactives: at the highest dose activity change, negative = inhibition, hits mostly inhibitors; 280,000 compounds, 0.036% hits; AID 2675, 2010; active means well fitted inhibition curve with a large enough effect in the signal ratio, with a control signal flat, not every such curve was filed as active; inconclusive means small, poorly fitted or top-dose-only effect, or effect the other way, or a change in a side signal; inactive means no such curve, though single readings can be large or run the other way; the % refers to the signal ratio; further: potency means the concentration at half of the fitted maximal effect; on the % scale 0 is the no-effect control and ±100 the full control effect
Target sequence (Q9NR56 whole entry, looked up): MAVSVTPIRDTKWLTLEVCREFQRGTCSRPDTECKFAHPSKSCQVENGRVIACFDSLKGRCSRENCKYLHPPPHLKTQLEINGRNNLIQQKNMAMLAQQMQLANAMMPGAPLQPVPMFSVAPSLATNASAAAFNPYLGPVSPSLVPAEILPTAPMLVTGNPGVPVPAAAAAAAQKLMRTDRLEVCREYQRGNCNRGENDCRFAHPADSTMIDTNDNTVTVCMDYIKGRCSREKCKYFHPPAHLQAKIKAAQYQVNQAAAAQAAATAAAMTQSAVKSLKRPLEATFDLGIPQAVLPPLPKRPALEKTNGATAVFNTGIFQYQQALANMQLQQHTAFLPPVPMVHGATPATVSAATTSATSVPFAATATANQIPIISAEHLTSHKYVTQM
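Inhibition of protein-RNA binding appears as loss of TR-FRET between terbium anti-His antibody on MBNL1-His and streptavidin-XL665 on biotin-(CUG)12. Activity is normalized to buffer-only and uninhibited-complex controls.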
TCR act: Activators of T cell receptors: qHTS campaign; 330,000 tested, under 10 active; Potency, µM (highest dose often 9.22 µM), inactives show at the highest dose activation of IL-2 secretion, most hits filed as activators; primary human leukocytes, anti-CD3, IL-2 HTRF, 48 h; further: % of control where 0% means no effect
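Primary human leukocytes were stimulated with a-CD3 beads plus compounds for 48 hr without co-stimulation; secreted IL-2 was quantified by HTRF using a-IL-2-K (europium cryptate) and a-IL-2-d2, excited at 320nm with acceptor emission read at 665nm.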
uPA generation: qHTS for Inhibitors of Cell Surface uPA Generation. cell surface uPA generation assay, qHTS. Potency, µM (titrated, usually from 38.3 µM), for inactives: at the top dose activity change, negative = inhibition, most hits filed as inhibitors. 330,000 compounds, 0.31% hits. AID 540303, 2011; active means well fitted inhibition curve with a large enough effect; inconclusive means small, poorly fitted or top-dose-only effect; inactive means no such curve, though single readings can be large or run the other way; tested in mouse RAW 264.7 cells; further: potency means the concentration at half of the fitted maximal effect; on the % scale 0 is the no-effect control and ±100 the full control effect; nearly all actives have a fitted effect of over 55% in size
MBNL1 TRFRET: qHTS Assay for Inhibitors of MBNL1-poly(CUG) RNA binding: Initial hit validation from the primary screen | shares compounds with MBNL1-CUG inh | TR-FRET MBNL1-His / biotin-(CUG)12 binding, 60 min | Potency, µM (series often up to 57.6 µM), inactives show at the top dose activity change, negative = inhibition, usual class: inhibitors | 140 compounds, 50% hits | AID 493199, 2011
MBNL1-CUG Alpha: qHTS Assay for Inhibitors of MBNL1-poly(CUG) RNA binding: Initial hit validation in AlphaScreen assay for MBNL1-(CUG)12 binding. shares compounds with MBNL1-CUG inh. AlphaScreen MBNL1-His / biotin-(CUG)12 binding. 140 compounds, 30% hits. Potency, µM (top dose mostly 57.7 µM), for the others: top-dose activity, negative = inhibition, most hits filed as inhibitors
Menin-MLL HTRF: qHTS Assay for Inhibitors of MBNL1-poly(CUG) RNA binding: Counterscreen HTRF assay | shares compounds with MBNL1-CUG inh | His-Menin/biotin-MLL peptide TR-FRET counterscreen | Potency, µM (highest dose often 57.6 µM), without a hit: at the highest dose activity, negative = inhibition, actives largely listed as inhibitors | 120 compounds, 20% hits | AID 651843, 2012
Active calls of the source: *; ? = inconclusive; · = not tested or not shown; [ ] = dose if it differs, or a comment. An excerpt weighted towards active compounds, which were near 0.54% of everything screened. Unless noted, the call rests on the fitted dose curve; in most records, active means well fitted curve in the direction sought with a large enough effect; inconclusive means small, poorly fitted or top-dose-only effect, or another doubt; inactive means no such curve, though single readings can be large; an effect the other way counts as inactive or inconclusive.

SMILES	Vif-APOBEC3F blk	Vif-APOBEC3G blk	BCR signal inh	MBNL1-CUG inh	TCR act	uPA generation	MBNL1 TRFRET	MBNL1-CUG Alpha	Menin-MLL HTRF
Cc1oc2nc(SCCCC(=O)NCCO)nc(N)c2c1C	3%	-8%	-1%	20µM*	-1%	0%	?	?	-3%
O=[N+]([O-])c1ccc(O/N=[N+](\[O-])N2CCN(c3ncccn3)CC2)c([N+](=O)[O-])c1	·	-20%	·	·	·	·	·	·	·
CCN(Cc1nc2cc(OC)c(OC)cc2c(=O)[nH]1)C(=O)c1ccc(S(=O)(=O)N(C)C)cc1	-6%	-18%	-9%	-2%	-5%	-2%	·	·	·
CNC(=O)/C(C#N)=C/c1ccc(-c2ccc(Cl)cc2)o1	3%	-2%	?	?	-8%	-3%	·	·	·
COc1cc2ccccc2cc1C(=O)Nc1ccc(Cc2ccncc2)cc1	-1%	-5%	?	16%	1%	-15%	·	·	·
C(=Nc1ccc2ccccc2n1)c1ccccn1	·	1%	·	·	·	·	·	·	·
CC1=C(C(=O)Nc2ccc(CC(=O)NCc3ccc(OC(C)C)cc3)cc2)SCCO1	-2%	-3%	?	-2%	-7%	-83%	·	·	·
CNC[C@H](O)c1ccc(O)c(O)c1	-2%	0%	1%	22µM*	-5%	?	-14%	-2%	4%
CC1=C(C(N)=O)C(c2cccc(Br)c2)n2nc(SCc3ccccc3Cl)nc2N1 (stereo not given)	9%	-1%	·	·	·	·	·	·	·
CCOc1ccc2[nH]c(=O)c(C(c3nnnn3Cc3ccco3)N3CCN(C)CC3)cc2c1 (stereo not given)	0%	-5%	?	?	-2%	-2%	-6%	-10%	4%
CC(C)OC(=O)CSc1nnc(-c2cnccn2)n1C	2%	-1%	?	40µM*	1%[46.1 µM]	8%	?	-10%	0%
O=c1[nH]c(Nc2ccc(F)cc2)cc2ccccc12	-17%	-4%	22%	·	8%	·	33µM*	13µM*	2%
O=C1C(SCCO)=C(SCCO)C(=O)c2ccccc21	?	?	?	?	2%	-101%	5µM*	10µM*	·
O=C(NCc1ccc(OC(F)(F)F)cc1)c1cccc2c1C(=O)c1ccc(N3CCC(Cc4ccccc4)CC3)cc1S2(=O)=O	?	-9%	1%	·	-3%	1%	·	·	·
CCCCC[C@H](O)/C=C/[C@@H]1[C@@H](C/C=C\CCCC(=O)O)[C@@H](O)C[C@H]1O	1%	-1%	?	35%	3%	-11%	·	·	·
CCOC(=O)/C(=N\Nc1ccccc1Cl)N1CC(C)OC(C)C1 (stereo not given)	-14%	-3%	-5%	0.025µM*	7%	2%	-4%	-6%	-1%
CC[N+]1(CC(=O)c2ccc(Br)cc2)CCCCC1	·	-1%	·	·	·	·	·	·	·
O=C(COc1ccccc1C(=O)Nc1ccccc1)Nc1cccc(Br)c1	·	-1%	·	·	·	·	·	·	·
CCOC(=O)CCCCC(=O)c1[nH]c(=O)[nH]c1CSc1nnc2c3ccccc3n(C(C)C)c2n1	-1%	-1%	-9%	28µM*	-5%[46.1 µM]	-2%	?	3.7µM*	-11%
COC(=O)Nc1csc2c1NC(=O)CCCC2	6%	1%	3%	·	-4%	2%	26µM*	10µM*	-13%
COc1ccc2cc(-c3ccccc3)ncc2c1	-11%	-5%	0%	1%	2%	?	·	·	·
Cc1ccc(NC(=O)Nn2cnnc2)cc1Cl	-2%	0%	0%	40µM*	-3%	3%	26µM*	-1%	?
O=C1Cc2ccccc2C(=O)N1Cc1ccccc1	-3%	-2%	?	25µM*	7%	2%	-9%	?	3%
COc1ccc(CC(=O)Oc2ccc(C)cc2Br)cc1OC	-4%	3%	-2%	16µM*	3%	-5%	?	5.2µM*	16µM*
O=C1NC(=O)C2C1C(c1ccccc1)N1C3C(=O)NC(=O)C3C(c3ccccc3)N21 (stereo not given)	1%	-1%	2%	32µM*	-2%	6%	?	?	1%
SMILES	Vif-APOBEC3F blk	Vif-APOBEC3G blk	BCR signal inh	MBNL1-CUG inh	TCR act	uPA generation	MBNL1 TRFRET	MBNL1-CUG Alpha	Menin-MLL HTRF
O=C(Nc1ccc(Cl)c(Cl)c1)Nn1cnnc1	-7%	9%	1%	7.9µM*	5%	1%	6.5µM*	12%	33µM*
O=C(Nc1cccnc1Cl)c1cc(-c2cccc(O)c2)on1	2%	4%	?	7.1µM*	-3%	2%	13µM*	?	-62%
NCCCC(N)CC(=O)NCC1NC(=O)C(CO)NC(=O)C(N)CNC(=O)C(C2CCN=C(N)N2)NC(=O)/C(=C/NC(N)=O)NC1=O (stereo not given)	·	·	·	·	·	·	-1%	-7%	·
Cc1ccc(C(=O)NNc2ncnc3c2cnn3C)cc1	-17%	1%	-5%	·	-3%	-1%	·	·	·
COC(=O)NCc1cc2cc(Cl)ccc2[nH]1	0%	2%	10%	40µM*	-9%[46.1 µM]	·	-12%	-16%	1%
CC(Sc1ncc(C#N)c(N)n1)C(=O)Nc1ccccc1 (stereo not given)	1%	-8%	-2%	40µM*	-1%	2%	-1%	?	-2%
Cc1cc(C)c2nccc(C)c2c1	·	4%	·	·	·	·	·	·	·
CCOC(=O)CCCCC(=O)c1[nH]c(=O)[nH]c1Cn1ccnc1	-10%	-6%	0%	40µM*	16%	-4%	41µM*	?	-3%
COc1cc(OC)c2cc(C(=O)N/N=C/c3cccc(OC)c3O)[nH]c2c1	-2%	?	?	0%	-3%	-14%	·	·	·
N#CC(C(=O)NCCc1ccccc1)c1nc2ccccc2nc1N1CCCCC1 (stereo not given)	-19%	-14%	8%	-1%	5%	1%	·	·	·
COCCNC(=O)CCC1CCN(C/C=C/c2ccccc2OC)CC1	-24%	-2%	3%	-34%	-4%	-1%	-20%	?	5%
O=C(C[n+]1ccccc1Br)c1ccc(Cl)cc1	·	3%	·	·	·	·	·	·	·
